# ATXN2 expr inh: Primary qHTS for Inhibitors of ATXN expression; HEK-293 ATXN2-luciferase reporter, luminescence, 24 h; Potency, µM (top dose mostly 57 µM), without a hit: top-dose activity change, negative = inhibition, actives largely listed as inhibitors; actives 0.72% (n = 360,000); AID 1745845, 2022; also: % is scaled to controls: 0 for no effect and ±100 for the full control effect; nearly all actives have a fitted effect of over 55% in size
#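 qHTS (up to 57 uM final) was run with 24 h compound exposure of reporter cells at 37 °C. Each well was multiplexed: SteadyGlo luminescence measured ATXN2-luciferase expression after a fluorogenic Gly-Phe-AFC viability readout (25 uM final).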
# S2 tox: Viability Counterscreen for Primary qHTS for Inhibitors of ATXN expression. actives 0.49% (n = 400,000). S2 cells (HEK-293 line with an ATXN2-luciferase reporter) viability, CellTiter-Fluor protease fluorescence, 24 h. AID 651635, 2014. Potency, µM (top dose mostly 56.7 µM), actives largely listed as cytotoxic; also: nearly all actives have a fitted effect of over 40% in size
# TGFb inhibitor: qHTS for Inhibitors of TGF-b; HepG2 CAGA-GFP TGF-b/SMAD3 reporter, GFP fluorescence, 18 h; TGF-beta stimulated, 500 pg/mL final; Potency, µM (highest dose often 46.1 µM), inactives show at the top dose activity, negative = inhibition, hits mostly inhibitors; actives 1.2% (n = 410,000); also: % is scaled to controls: 0 for no effect and ±100 for the full control effect; nearly all actives have a fitted effect of over 65% in size
#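 Read-out: total well GFP (ex488/em500-530) summed from mean per-cell fluorescence. Cells: HEPG2 CAGA-GFP, 1% FBS DMEM, 18 h at 37 degrees C with 500 pg/mL final TGF-beta. Unstimulated wells served as the full-inhibition control; stimulated DMSO wells = 0%.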
# HepG2 viability: qHTS for Inhibitors of TGF-b: Cytotox Counterscreen; AID 588856, 2011; actives 0.76% (n = 410,000); Potency, µM (series often up to 46.1 µM), for inactives: top-dose activity change, negative = cytotoxicity, usual class: cytotoxic; HepG2 CAGA-GFP viability, ATP luminescence, 18 h
#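 CellTiter-Glo luminescence gave cytotoxicity after 18 hours at 37 degrees C. The cells were HepG2 CAGA-GFP in 1% FBS DMEM, stimulated with 500 pg/mL TGF-beta after compound addition. %Activity was normalised to no-cell wells (complete cell-killing) and DMSO (no toxicity), and curves were fitted and classified.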
# HT1080-NT tox: qHTS for induction of synthetic lethality in tumor cells producing 2HG: qHTS for the HT-1080-NT fibrosarcoma cell line; AID 686970, 2013; actives 1.6% (n = 360,000); HT-1080-NT fibrosarcoma viability, CellTiter-Glo ATP luminescence, 48 h; Potency, µM (titrated, usually from 46.1 µM), for inactives: at the highest dose activity, negative = less viability, actives largely listed as cytotoxic;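 also: NT is the 2HG producing partner of a matched IDH1 knockdown line; 0% = DMSO-treated cells and -100% = media-only wells without cells; nearly all actives have a fitted effect of over 55% in size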
#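 Compounds were tested in concentration-response format on HT-1080-NT cells for 48 hours at 37 degrees C. Cell viability came from CellTiter-Glo luminescence; curves were classified by r2, response magnitude and activity.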
# HT1080 IDH1KD tx: qHTS for induction of synthetic lethality in tumor cells producing 2HG: qHTS for the HT-1080-IDH1KD cell line | HT-1080 IDH1 knockdown viability, ATP luminescence, 48 h | Potency, µM (series often up to 46.1 µM), inactives show top-dose activity, negative = toxicity, hits mostly cytotoxic | actives 2% (n = 360,000) | AID 686971, 2013;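 also: 0% = DMSO wells and -100% = cell-free medium wells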
#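 Using the IDH1-knockdown HT-1080 line run in the same batch and compound series as the NT line, viability after 48 h at 37 °C was determined by CellTiter-Glo luminescence and expressed as % activity.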
# Starred values were filed as active, the others as inactive; i = inactive; ? = inconclusive; · = no result shown; [ ] = another dose, or the depositor's remark. The list is not random: actives were taken first. Their share in the collection is about 3.8%. Calls follow the shape of the dose curve; as a rule, active = well fitted curve in the direction sought with a large enough effect; inconclusive = small, poorly fitted or top-dose-only effect, or another doubt; inactive = no such curve, though single readings can be large; an effect the other way counts as inactive or inconclusive. Potency is read from the fitted curve at half-maximal effect.
SMILES,ATXN2 expr inh,S2 tox,TGFb inhibitor,HepG2 viability,HT1080-NT tox,HT1080 IDH1KD tx
CCCN1CNc2c(c(=O)[nH]c(=S)n2CCc2ccc(Cl)cc2Cl)C1,·,·,·,·,-4%,-7%
C[C@@H]1C(c2ccccc2)=NN(c2ccccc2)[C@H]1C(=O)N1CCOC1=O,11%,i,6%,0%,-21%,?
COc1ccc(CC2(CO)CCN(Cc3cc4ccccc4o3)CC2)cc1,-25%,i,-14%,-22%,?,-23%
CCOC(=O)c1c(C)[nH]c(C(=O)N/N=C/c2cc([N+](=O)[O-])ccc2O)c1C,?,?,-21%,-13%,-26%,?
COc1ccc(CCCNC(=O)C2Cc3c(-c4ccc5c(c4)OCO5)ccnc3O2)cc1 (stereo not drawn),-8%,i,-5%,-37%,9.2µM*,5.8µM*
CN1CCN(c2ccc(S(=O)(=O)N3CCCCC3)cc2NC(=O)/C=C/c2ccc(OC(F)F)cc2)CC1,-34%,i,?,-100%,?,?
CCc1ccc(NC(=O)c2cc(S(=O)(=O)NC3CCCC3)ccc2F)cc1,·,·,?,-70%,·,·
COc1ccc(-c2csc(NC(=S)NC(=O)/C=C/c3ccc(C(C)C)cc3)n2)cc1OC,7%,i,-6%,1%,10%,0%
CC(=O)Nc1cc(-c2cccc(C(=O)NCCN(C)C)c2)cn2c(-c3ccc(S(C)(=O)=O)cc3)cnc12,5%,i,-3%,-13%,4%,2%
CN(Cc1ccon1)C(=O)c1cnn(-c2ncc3c(n2)-c2ccccc2CCC3)c1C1CC1,·,i,·,·,·,·
N#Cc1ncn(C2OC(CO)C(O)C2O)c1N (stereo not drawn),·,i,-2%,-13%,-1%,-2%
COc1cc(C(=O)NCCOc2cc(C)cc(C)c2)cc(OC)c1OC,-2%,i,-18%,-17%,12µM*,7.3µM*
CCC(=O)N1CCCc2cc(S(=O)(=O)N3CCC(C(=O)Nc4ccccc4CC)CC3)ccc21,0%,i,-10%,-1%,·,·
COC(=O)c1ccc2c(c1)N(CC(=O)Nc1cccc(C(F)(F)F)c1)C(=O)c1ccccc1S2,-4%,i,0%,-7%,·,·
Cc1cnc(-n2ncc(C(=O)N[C@H]3CCCCNC3=O)c2C2CC2)nc1-c1cccs1,·,i,·,·,·,·
CC(=O)c1ccc(OCC(=O)Nc2cccc(S(=O)(=O)N3CCCC3)c2)cc1,-7%,i,-6%,-6%,16µM*,-17%
O=C(CO)N1CCC(c2[nH]nc(-c3ccc(Cl)cc3)c2-c2ccncn2)CC1,-14%,·,·,·,·,·
COCCNC(=S)N(CCc1c(C)[nH]c2ccc(Cl)cc12)Cc1cccs1,?,?,?,-50%,21µM*,?
CCOC(=O)C(=Cc1ccc(-n2cncn2)cc1)C(=O)OCC,?,?,?,-93%,16µM*,5.2µM*
CCC1CSC(Nc2ccc(C(=O)/C=C/c3ccc(Oc4ccccc4)cc3)cc2)=N1 (stereo not drawn),?,?,?,-64%,0%,-15%
CC1(C)COC(Cn2c3ccccc3c3ccccc32)O1 (stereo not drawn),-25%,i,-13%,18%,-14%,23µM*
CC(=O)Nc1ccc(-c2ccnc3c2CC(C(=O)Nc2cccnc2)O3)cc1 (stereo not drawn),-2%,i,22%,-1%,13µM*,13µM*
CCCCCC(=O)N1C[C@H](n2cc(C3CC3)nn2)[C@@H](O)C[C@@H]1c1ccc(OC)cc1,-4%,i,-3%,0%,-10%,-6%
O=C(c1ccco1)N1CCN(CCCCOc2cccc3ccccc23)CC1,?,?,?,7.9µM*,-7%,-10%
C=CCNc1nc2cc(-c3ccccc3C)sc2c(=O)n1C,0%,?,4%,-34%,15µM*,9.2µM*
SMILES,ATXN2 expr inh,S2 tox,TGFb inhibitor,HepG2 viability,HT1080-NT tox,HT1080 IDH1KD tx
C=CC(=O)Nc1cccc(Nc2nc(N[C@H]3CC[C@H](N(C)C)CC3)nc3c2ncn3C(C)C)c1,1µM*,2µM*,0.71µM*,-4%,?,0.65µM*
CNC(C)C#Cc1c(-c2cc(OC)c(OC)c(OC)c2)noc1C (stereo not drawn),4%,?,?,-34%,-16%,-2%
Cn1c(SCC(=O)N/N=C/c2ccc([N+](=O)[O-])s2)nnc1-c1ccccc1,?,?,?,-75%,21µM*,16µM*
Cc1ccc(NC(=O)CSc2nc3ccccc3nc2Cc2ccccc2)c(C)c1,-2%,i,12%,-11%,·,·
Fc1ccc(NC(=S)NN=C2CCCCCC2)cc1,39%,i,?,-36%,8.9µM*,10µM*
CCN(CC)CCCNC(=O)c1cc2c(-c3ccc(Cl)cc3)nn(C)c2s1,25µM*,·,?,-93%,21µM*,23µM*
COc1ccc(Cn2cc(F)c(=O)n(C)c2=O)cc1[N+](=O)[O-],-8%,i,37%,-85%,2%,1%
CCCCCCCOc1ccc(CC(=O)NO)cc1,·,·,16%,4%,·,·
Cc1ccc(-c2nc(NC(=O)c3nn(C)cc3[N+](=O)[O-])sc2C)cc1C,?,i,?,-80%,21µM*,4.1µM*
Cc1ccc(NC(=O)c2nc(S(=O)(=O)Cc3ccccc3)ncc2Cl)cc1,?,?,?,22µM*,18µM*,6.5µM*
NC(=S)N/N=C/c1ccc(-c2cc(Cl)ccc2Cl)o1,6%,i,10µM*,-40%,3.2µM*,?
COc1ccc(CCN(C(=O)C(F)(F)F)C(C(=O)NC2CCCC2)c2cccs2)cc1 (stereo not drawn),-23%,i,?,-12%,8.9µM*,?
COc1cccc(C(=O)NCCCNC(=O)c2cccc(OC)c2)c1,7%,i,5%,6%,-1%,3%
O=C(NCc1ccccc1Br)C1CCCN(C(=O)N2CCOc3ccccc32)C1 (stereo not drawn),·,·,?,-27%,·,·
CCCCN(C)C(=O)c1ccc(Nc2nc(C(N)Cc3ccc(C(F)(F)F)cc3)cs2)nc1 (stereo not drawn),-1%,32µM*,?,11µM*,?,16µM*
O=C1/C(=C\c2ccc(O)c(O)c2)SC(=S)N1Cc1ccccc1,?,28µM*,?,-75%,?,?

# Compound activity as filed in PubChem BioAssay.
